Structures can show the parent of a compound that is named as a salt. Screen size: about 1,300 compounds; about 40 (3%) showed activity. The sample holds actives, similar compounds and a random draw of the others, so the mix is not that of the screen.
Tested on: Plasmodium falciparum NF54/iGP1_RE9H ulg8 stage V gametocytes
Assay: gametocyte viability (luciferase signal relative to DMSO control) (% of DMSO control); higher = less gametocytocidal activity, active = 50 or less
Details: exposure time: 72 h
How it was run: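 NF54/iGP1_RE9Hulg8 stage V gametocytes (day 12; ~2.5% gametocytemia, 3% hematocrit) in medium with 0.5% Albumax II were added to 96-well plates of nanolitre-spotted compounds (10 mM DMSO stocks), giving 10 µM or 1 µM, one well each. Plates were incubated 72 h at 37 °C. Then 90 µl was mixed with 10 µl D-luciferin (30 mg/ml) and luminescence was read on an IVIS Lumina II. Viability is relative to the mean of plate DMSO vehicle controls.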

Row | SMILES | gametocyte viability (concentration: 1 µM) | gametocyte viability (concentration: 10 µM)
1 | CCOC(=O)[C@H](CCc1ccccc1)N[C@@H](C)C(=O)N1Cc2ccccc2C[C@H]1C(=O)O [Quinapril HCl] | 98.4 (inactive) | 98.4 (inactive)
2 | CC(=O)OCC(=O)[C@@]1(O)CC[C@H]2[C@@H]3CCC4=CC(=O)CC[C@]4(C)[C@@]3(F)[C@@H](O)C[C@@]21C [Fludrocortisone acetate] | 79.5 (inactive) | 75.8 (inactive)
3 | NNc1nncc2ccccc12 [Hydralazine hydrochloride] | 94.8 (inactive) | 12.8 (active)
4 | C=CC1=C(C(=O)O)N2C(=O)[C@@H](NC(=O)/C(=N\O)c3csc(N)n3)[C@H]2SC1 [Cefdinir] | 80.8 (inactive) | 83.8 (inactive)
5 | C[C@@H](O)[C@H]1C(=O)N2C(C(=O)O)=C(SCCNC=N)C[C@H]12 [Imipenem] | 88.8 (inactive) | 87.5 (inactive)
6 | OCCN1CCN(CCCN2c3ccccc3Sc3ccc(C(F)(F)F)cc32)CC1 [Fluphenazine dihydrochloride] | 89.1 (inactive) | 68.1 (inactive)
7 | CCCNC(C)C(=O)Nc1c(C)csc1C(=O)OC (stereo not drawn) [Articaine hydrochloride] | 81.9 (inactive) | 83 (inactive)
8 | COc1cc(C(=O)OCCCN2CCCN(CCCOC(=O)c3cc(OC)c(OC)c(OC)c3)CC2)cc(OC)c1OC [Dilazep dihydrochloride] | 85.4 (inactive) | 94.7 (inactive)
9 | Clc1ccc2nsnc2c1NC1=NCCN1 [Tizanidine HCl] | 93.4 (inactive) | 98.4 (inactive)
10 | COc1ccccc1N1CCN(CCCNc2cc(=O)n(C)c(=O)n2C)CC1 [Urapidil hydrochloride] | 75.6 (inactive) | 48.5 (active)
11 | CN1CCN2c3ncccc3Cc3ccccc3C2C1 (configuration not stated) [Mirtazapine] | 79.6 (inactive) | 77.4 (inactive)
12 | O=C1NCCN1CCN1CCC(c2cn(-c3ccc(F)cc3)c3ccc(Cl)cc23)CC1 [Sertindole] | 97.7 (inactive) | 82.3 (inactive)
13 | CC(=O)c1ccc2c(c1)N(CCCN1CCC(CCO)CC1)c1ccccc1S2 [Piperacetazine] | 79.4 (inactive) | 80.8 (inactive)
14 | COc1cc2nc(N3CCN(C(=O)c4ccco4)CC3)nc(N)c2cc1OC [Prazosin hydrochloride] | 90.8 (inactive) | 42.9 (active)
15 | CSc1ccc2c(c1)N(CCC1CCCCN1C)c1ccccc1S2 (configuration not stated) [Thioridazine hydrochloride] | 87.7 (inactive) | 30.1 (active)
16 | c1ccc(CNc2ncnc3nc[nH]c23)cc1 [Aminopurine, 6-benzyl] | 69.7 (inactive) | 43.9 (active)
17 | COc1ccc2[nH]c([S+]([O-])Cc3ncc(C)c(OC)c3C)nc2n1 (configuration not stated) [Tenatoprazole] | 90.8 (inactive) | 79.8 (inactive)
18 | COc1ccccc1N1CCN(CCCCNC(=O)c2ccc3ccccc3c2)CC1 | 82.8 (inactive) | 73.7 (inactive)
19 | COc1cc(N)c(Cl)cc1C(=O)NC1CCN(CCCOc2ccc(F)cc2)CC1OC (stereo not drawn) [Cisapride] | 95.9 (inactive) | 96.7 (inactive)

Row | SMILES | gametocyte viability (concentration: 1 µM) | gametocyte viability (concentration: 10 µM)
20 | CC(C)(S)[C@@H](N)C(=O)O [Penicillamine] | 92.4 (inactive) | 93.1 (inactive)
21 | C#C[C@]1(O)CC[C@H]2[C@@H]3CCC4=C(CCC(=O)C4)[C@H]3CC[C@@]21C [Norethynodrel] | 83.2 (inactive) | 68.7 (inactive)
22 | COc1ccc2[nH]cc(CCNC(C)=O)c2c1 [Melatonin] | 80.2 (inactive) | 85.4 (inactive)
23 | O=C1CN(/N=C/c2ccc([N+](=O)[O-])o2)C(=O)N1 [Nitrofurantoin] | 83.4 (inactive) | 82.5 (inactive)
24 | CC(=O)OC[C@H]1O[C@@H]([S-])[C@H](OC(C)=O)[C@@H](OC(C)=O)[C@@H]1OC(C)=O.CCP(CC)CC.[Au+] [Auranofin] | 82.6 (inactive) | 3.03 (active)
25 | CCN[C@H]1C[C@H](C)S(=O)(=O)c2sc(S(N)(=O)=O)cc21 [Dorzolamide hydrochloride] | 80.2 (inactive) | 87.2 (inactive)
26 | Nc1ccccc1S(N)(=O)=O [2-Aminobenzenesulfonamide] | 98 (inactive) | 95.8 (inactive)
27 | COC(=O)C1=C(C)NC(C)=C(C(=O)OC)C1c1ccccc1[N+](=O)[O-] [Nifedipine] | 91.8 (inactive) | 80.7 (inactive)
28 | CCOC(=O)c1ccc(OC(=O)CCCCCNC(=N)N)cc1 [Gabexate mesilate] | 88.8 (inactive) | 92 (inactive)
29 | COc1ccccc1N1CCN(CC(O)COc2cccc3ccccc23)CC1 (configuration not stated) [Naftopidil dihydrochloride] | 90.8 (inactive) | 83.2 (inactive)
30 | CCCC1C(=O)N2C(N(C)C)=Nc3ccc(C)cc3N2C1=O (configuration not stated) [Azapropazone] | 89.5 (inactive) | 87.5 (inactive)
31 | CCc1ccc(CCOc2ccc(CC3SC(=O)NC3=O)cc2)nc1 (stereo not drawn) [Pioglitazone] | 86 (inactive) | 88.2 (inactive)
32 | CN(C)CC/C=C1/c2ccccc2COc2ccc(CC(=O)O)cc21 [Olopatadine hydrochloride] | 77.9 (inactive) | 86.5 (inactive)
33 | CN1C(=O)OC(C)(C)C1=O [Trimethadione] | 82.9 (inactive) | 88.6 (inactive)
34 | N=c1nc(N2CCCCC2)cc(N)n1O [Minoxidil] | 102 (inactive) | 96 (inactive)
35 | CSc1ccc2c(c1)C(N1CCN(C)CC1)Cc1ccccc1S2 (configuration not stated) [Methiothepin maleate] | 86.1 (inactive) | 75.3 (inactive)
36 | NNC(=O)c1ccncc1 [Isoniazid] | 80.8 (inactive) | 83.4 (inactive)
37 | COc1cc2nc(N3CCN(C(=O)C4CCCO4)CC3)nc(N)c2cc1OC (configuration not stated) [Terazosin hydrochloride] | 96.5 (inactive) | 92.6 (inactive)
38 | CC(C)c1ccc2oc3nc(N)c(C(=O)O)cc3c(=O)c2c1 [Amlexanox] | 80 (inactive) | 81.5 (inactive)

Row | SMILES | gametocyte viability (concentration: 1 µM) | gametocyte viability (concentration: 10 µM)
39 | CCCCC1C(=O)N(c2ccccc2)N(c2ccccc2)C1=O [Phenylbutazone] | 91 (inactive) | 85.4 (inactive)
40 | CN(C)CCc1c[nH]c2ccc(C[C@H]3COC(=O)N3)cc12 [Zolmitriptan] | 83.8 (inactive) | 81.7 (inactive)
41 | Cc1c(Cl)cccc1Nc1ccccc1C(=O)O [Tolfenamic acid] | 83.6 (inactive) | 90.8 (inactive)
42 | CC(N)CCCC(C)(C)O (configuration not stated) [Heptaminol hydrochloride] | 82.3 (inactive) | 84.6 (inactive)
43 | Cc1cccc(Nc2ccccc2C(=O)O)c1C [Mefenamic acid] | 94 (inactive) | 94.6 (inactive)
44 | CCN(CCCc1ccccc1)CCCc1ccccc1 [Alverine citrate salt] | 82.3 (inactive) | 82 (inactive)
45 | CN(C)CCN1C(=O)c2ccccc2N(C)c2ccccc21 [Dibenzepine hydrochloride] | 84.8 (inactive) | 91.3 (inactive)
46 | S=c1[nH]cnc2nc[nH]c12 [Mercaptopurine] | 82.1 (inactive) | 84.9 (inactive)
47 | COc1cc2nc(N3CCN(C(=O)C4COc5ccccc5O4)CC3)nc(N)c2cc1OC (configuration not stated) [Doxazosin mesylate] | 86.5 (inactive) | 63.2 (inactive)
48 | N=C(N)NC(=N)NCCc1ccccc1 [Phenformin hydrochloride] | 83.8 (inactive) | 83.6 (inactive)
49 | CN1CCN(CCCN2c3ccccc3Sc3ccc(Cl)cc32)CC1 [Prochlorperazine dimaleate] | 81.3 (inactive) | 78.9 (inactive)
50 | COc1cccc2c1C(=O)c1c(O)c3c(c(O)c1C2=O)C[C@@](O)(C(=O)CO)C[C@@H]3O[C@H]1C[C@H](N)[C@H](O)[C@H](C)O1 [Doxorubicin hydrochloride] | 64.5 (inactive) | 19 (active)
51 | CC(C)(C#N)c1cc(Cn2cncn2)cc(C(C)(C)C#N)c1 [Anastrozole] | 77.6 (inactive) | 45.8 (active)
52 | Cn1nnc2c(C(N)=O)ncn2c1=O [Temozolomide] | 86.9 (inactive) | 88.1 (inactive)
53 | Cc1c(N(C)C)c(=O)n(-c2ccccc2)n1C [Amidopyrine] | 99 (inactive) | 95.3 (inactive)
54 | CN1CCN(C(c2ccccc2)c2ccc(Cl)cc2)CC1 (configuration not stated) [Chlorcyclizine hydrochloride] | 96.9 (inactive) | 91.7 (inactive)
55 | N#Cc1cc(NC(=O)C(=O)O)c(Cl)c(NC(=O)C(=O)O)c1 [Lodoxamide] | 91.8 (inactive) | 102 (inactive)
56 | CCCCCNC(=N)N/N=C/c1c[nH]c2ccc(OC)cc12 [Tegaserod maleate] | 88.4 (inactive) | 6.12 (active)

From the supplement of paper PMC12297408
